Shown are actives, neighbours in structure and some others; about 3.5% of the full set was active somewhere.
MT1-MMP txn act: activates MT1-MMP transcription | 0.16% of 86,000 active | HT1080 MT1-MMP promoter luciferase reporter, luminescence, overnight; hits give high values | activation factor at 10 µM | AID 750;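 active means activation factor of at least 2 for MT1-MMP transcription at 10 µM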
ERb coact inh: ER-beta (human) coactivator binding inhibition; 1.3% of 86,000 active; Q92731; AID 633; inhibition, % at 25.6 µM; TR-FRET ER-beta LBD / SRC1-Cy5 peptide binding; receptor agonist-loaded with 1 µM estradiol;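 active means compounds whose percent inhibition of the receptor-coactivator binding signal exceeds about 50% in the single-dose screen, limit read from the data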
MMP13 inh: blocks human MMP13 activity | MMP-13 fTHP FRET cleavage, Mca fluorescence | P45452 | 0.07% of 65,000 active | inhibition, % at 4 µM | AID 570;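 active means inhibition above the mean of compound-free control plate wells plus 3 SD, cut at about 14% in these data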
Smad3 inh: inhibitors of human Smad3 transcription factor binding | inhibition, % at 25 µM | 0.29% of 88,000 active | AID 630 | P84022 | TR-FRET Smad3/Dy647-FoxH1 peptide binding, europium anti-His;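 active means compounds that reduce the energy-transfer binding signal between the protein and its labelled peptide by more than half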
ERa coact inh: blocks coactivator binding to human estrogen receptor alpha. TR-FRET ER-alpha LBD / SRC-1 peptide, estradiol-bound. P03372. 1.7% of 86,000 active. inhibition, % at 25.6 µM; in the data active means inhibition above about 50%
Target sequence (P03372 whole entry, looked up, the tested form may be a part): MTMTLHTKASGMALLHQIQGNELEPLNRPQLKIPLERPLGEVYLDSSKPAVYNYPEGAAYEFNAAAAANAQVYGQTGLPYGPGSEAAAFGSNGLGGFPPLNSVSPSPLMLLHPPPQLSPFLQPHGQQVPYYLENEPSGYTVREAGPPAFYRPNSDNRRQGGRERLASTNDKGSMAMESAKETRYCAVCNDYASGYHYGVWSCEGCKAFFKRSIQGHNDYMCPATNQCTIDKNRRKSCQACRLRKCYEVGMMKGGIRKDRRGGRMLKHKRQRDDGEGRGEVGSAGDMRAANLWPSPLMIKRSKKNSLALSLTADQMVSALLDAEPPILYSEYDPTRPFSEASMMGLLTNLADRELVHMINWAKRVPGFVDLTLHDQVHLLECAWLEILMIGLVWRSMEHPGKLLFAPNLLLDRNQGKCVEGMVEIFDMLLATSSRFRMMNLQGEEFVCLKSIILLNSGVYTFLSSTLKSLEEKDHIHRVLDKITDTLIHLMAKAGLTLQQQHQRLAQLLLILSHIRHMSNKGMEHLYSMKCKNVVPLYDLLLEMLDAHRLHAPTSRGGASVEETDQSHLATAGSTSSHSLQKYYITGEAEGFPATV
ERa coact pot: enhances coactivator binding to human estrogen receptor alpha; P03372; TR-FRET ERalpha-LBD/SRC-Cy5 coactivator binding, 2 h; 100 = basal binding, no effect; coactivator binding (% of control), % at 25.6 µM; 1.3% of 86,000 active; AID 639; in the data active means activity above about 200%;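 further: binding measured in presence of low estradiol as agonist stimulus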
Each line names hits and unclear results; the compound was inactive in the other large screens; [ ] = another dose, or the depositor's remark.

CC1(C)Cc2nc3oc4c(NCc5ccccc5)ncnc4c3cc2CO1	none
O=C(c1ccco1)N1CCN(C(=O)c2cc(-c3ccncc3)nc3ccc(Br)cc23)CC1	none
CCN1C(=O)c2cccc3c(NC(=O)c4ccccc4)ccc1c23	none (no result: MMP13 inh)
CCn1c(SCC(=O)Nc2ccc3c(c2)c2ccccc2n3CC)nnc1-c1cnccn1	ERa coact inh 74
CC(=O)c1c(COC(=O)c2ccco2)nc2ccccc2[n+]1[O-]	ERb coact inh 61.2, ERa coact inh 63.6
CCOC(=O)c1c(C)[nH]c(C)c1C(=O)COC(=O)CCOc1ccccc1OC	ERb coact inh 58.4
O=C(Nc1ccc2nc(-c3ccco3)c(-c3ccco3)nc2c1)NC1CC1	ERb coact inh 109[fluorescence artefact?], ERa coact inh 100[fluorescence artefact?] (no result: MMP13 inh)
Cc1c(C(=O)N2CCN(c3ccccc3)CC2)sc2ncnc(N3CCN(c4ccccc4)CC3)c12	ERa coact pot 400[fluorescence artefact?]
N=C1C(c2ccccc2)=C(O)C2CCc3ccccc3N12 (centres undefined)	ERa coact inh 57.5[fluorescence artefact?]
Nc1c(C(=O)Nc2ccccc2)sc2nc3c(c(-c4ccco4)c12)CCCC3	none (no result: MMP13 inh)
CCN1CCN(c2ccc(NC(=O)c3cccc4ncccc34)cc2)CC1	ERb coact inh 63[fluorescence artefact?], ERa coact inh 50[fluorescence artefact?]
CNC(=O)c1c(NC(=O)c2nc3ccccc3s2)sc2c1CCC2	ERb coact inh 53.5, ERa coact inh 71.8[fluorescence artefact?]
Cc1ccc(Cn2c(SCC(=O)Nc3cccc(C)n3)nc3c2c(=O)n(C)c(=O)n3C)cc1	none
COc1cc(Br)cc2cc(C(=O)N3CCN(C(=O)c4ccco4)CC3)c(=O)oc12	none
Cn1c(=O)c2c(nc(CN3CCN(C(=O)c4ccco4)CC3)n2CCCc2ccccc2)n(C)c1=O	MMP13 inh 17
CCN(CC)S(=O)(=O)c1ccc(C(=O)NCc2ccc3c(c2)cc(C)n3C)cc1	none (no result: MT1-MMP txn act, MMP13 inh)
CCOC(=O)C1(P(=O)(c2ccc(Cl)cc2)c2ccc(Cl)cc2)CCC1	none (no result: MMP13 inh)
O=C(Cc1ccccc1)Nc1ccc2oc(-c3ccncc3)nc2c1	ERa coact inh 51[fluorescence artefact?], ERa coact pot 299[fluorescence artefact?]
NS(=O)(=O)c1cc2c(cc1Cl)NC=NS2(=O)=O	ERb coact inh 94[fluorescence artefact?]
COc1ccc(NC(=O)CSc2nnc(-c3ccccc3)n2N)cc1	none
CC1(C)C(=O)C2(CCCC2)C(=O)OC1c1ccco1 (centres undefined)	none
O=C(O)c1cc(-c2ccco2)nc2ccc(Br)cc12	ERb coact inh 61, ERa coact inh 64
CCNC(=O)Nc1cc2nc(C)n(Cc3ccc(Br)cc3)c2nc1C	none
COc1ccc(CCNC(=O)CSc2ncnc3c2oc2ccccc23)cc1OC	none
Cc1ccc2oc(-c3cccc(NC(=O)C4CCCO4)c3)nc2c1 (centres undefined)	none
COc1cccc(-c2nc(C(N)=O)c3[nH]c(=O)n(-c4cccc(Cl)c4)c3n2)c1OC	none
CCOC(=O)c1cc2sc(C)cc2n1CC(=O)NCc1ccc(F)cc1	ERa coact pot 238.5[fluorescence artefact?]
CCOC(=O)CSc1nc2cc3c(cc2cc1CC)OCCO3	none (no result: MMP13 inh)
O=C(Nc1cnc2ccccn2c1=O)c1ccc(F)cc1	ERb coact inh 64.9
COc1ccc(-c2cc(C(F)(F)F)nc(NC3CCCC3)n2)cc1OC	none
COc1ccccc1NC(=O)CSc1nnnn1-c1ccc(C)cc1	none (no result: MMP13 inh)
O=C1C(c2ccnc3ccccc23)=C(O)c2ccccc21	ERa coact pot 309 (no result: MT1-MMP txn act, MMP13 inh)
CCOc1ccc(OCc2ccc(C(=O)OCc3ccccn3)o2)cc1	none (no result: MT1-MMP txn act)
Cc1cccc(Cn2cnc3c(nnn3Cc3ccc(Cl)cc3)c2=O)c1	none
Cc1ccc(S(=O)(=O)N2CCN(C(=O)CSc3ncc(C(F)(F)F)cc3Cl)CC2)cc1	ERa coact inh 69.0 (no result: MMP13 inh)
NC(=O)c1oc2ccccc2c1NC(=O)c1nc2ccccc2s1	ERa coact pot 492.7
CCOc1ccc(-c2nnc(-c3ccco3)o2)cc1OCC	MT1-MMP txn act 2.1
O=C(CN1C(=O)NC2(CCCCCCC2)C1=O)N1CCN(C(=O)c2ccco2)CC1	none (no result: MMP13 inh)
O/N=C1/CC/C(=N\O)c2nn(-c3ccccc3)nc21	none (no result: ERb coact inh, Smad3 inh, ERa coact inh, ERa coact pot)
Cc1ccc2nc(NC(=O)CSCc3ccccc3)sc2c1	ERb coact inh 85.0[fluorescence artefact?] (no result: MT1-MMP txn act, MMP13 inh)
O=C(COC(=O)c1ccccc1)NCc1ccco1	ERb coact inh 60, ERa coact inh 76[fluorescence artefact?]
Cc1ccc(S(=O)(=O)N2CCCCC2)cc1C(=O)Nc1ncn[nH]1	ERb coact inh 58.7, ERa coact inh 55.4
CCOc1ccc2c3c(c(=O)oc2c1OCC)CCCC3	ERa coact inh 84[fluorescence artefact?] (no result: MMP13 inh)
O=C(Cc1ccc(Cl)cc1)Nc1ccc(N2CCN(C(=O)c3ccco3)CC2)cc1	ERa coact inh 67[fluorescence artefact?]
O=C(c1cccnc1)N1CCCc2ccccc21	none
COCC(=O)Nc1nnc(Cc2ccc(OC)cc2)s1	ERb coact inh 55 (no result: MMP13 inh)
CC1CCCCC12NC(=O)N(CC(=O)c1ccc[nH]1)C2=O (centres undefined)	none
Cc1ccc(-c2cc3nc(-c4ccccc4)cc(N4CCC5(CC4)OCCO5)n3n2)cc1	ERa coact pot 283.7[fluorescence artefact?] (no result: MMP13 inh)
COc1ccc(CCNC(=O)COC(=O)c2ccco2)cc1OC	ERb coact inh 78.5[fluorescence artefact?]
Nc1ncnc2nc[nH]c12.Nc1ncnc2nc[nH]c12.[Cl][Pt]([Cl])([Cl])[Cl]	Smad3 inh 70.5 (no result: MT1-MMP txn act, ERb coact inh, MMP13 inh, ERa coact inh, ERa coact pot)
COc1cc(S(=O)(=O)N2CCCCCC2)c(OC)cc1Br	none
C=CCn1c(=O)c2ccccc2n2c(SCc3nnc(-c4ccccc4Br)o3)nnc12	ERa coact inh 52[fluorescence artefact?]
CCOC(=O)c1cc2sc(C)cc2n1CC(=O)N1CCOCC1	none
Cc1oc(-c2ccc(F)cc2)cc1-c1nn2c(-c3ccoc3C)nnc2s1	ERb coact inh 63, ERa coact inh 79[fluorescence artefact?]
O=C(O)c1c[nH]c2c(ccc3[nH]cc(C(=O)O)c(=O)c32)c1=O	Smad3 inh 93 (no result: MT1-MMP txn act, ERb coact inh, MMP13 inh, ERa coact inh, ERa coact pot)
C=CCn1c(SCC(=O)c2c(N)n(CCC)c(=O)n(C)c2=O)nc2sc(CC)cc2c1=O	ERa coact pot 445.2[fluorescence artefact?] (no result: MT1-MMP txn act, MMP13 inh)
Cc1cc2oc(=O)cc(CN3CCOCC3)c2cc1C	none (no result: MMP13 inh)
COc1cc(C(=O)Nc2cccc(-c3nc4cc(C)ccc4o3)c2C)cc(OC)c1OC	none
Cc1nc(NCc2ccco2)c2c3c(sc2n1)CCC3	none
CCOC(=O)CCC(NC(=O)c1ccc(NCN2C(=O)CCC2=O)cc1)C(=O)OCC (centres undefined)	ERb coact inh 54.0
O=S(=O)(c1ccc2oc(-c3ccncc3)nc2c1)c1ccc2oc(-c3ccncc3)nc2c1	ERb coact inh 51[fluorescence artefact?], ERa coact pot 237[fluorescence artefact?]
O=C(Cn1cnc2c(oc3ccccc32)c1=O)N1CCCc2ccccc21	none (no result: MT1-MMP txn act)
Cc1ccc(-c2csc3ncnc(OCC(=O)NC(=O)NCc4ccco4)c23)cc1	ERa coact inh 56[fluorescence artefact?]
CN(C)/C=N/C(=S)Nc1ccc(Br)cc1F	none (no result: MT1-MMP txn act, MMP13 inh)
CCOC(=O)c1cc(CC)sc1NC(=O)c1ccc2c(c1)OCCO2	ERa coact pot 466[fluorescence artefact?] (no result: MT1-MMP txn act, MMP13 inh)
O=C(Nc1ccccc1Oc1ccccc1)C1CC1	none
Nc1ccc(S(=O)(=O)c2cccc(N)c2)cc1	none

Assay outcomes deposited in PubChem by several laboratories.
